Bioassay records (PubChem)
Sampled rows, rich in hits. Any-hit rate of the full collection: about 6.1%.
D1 agonist: activates the human D1 dopamine receptor; P21728; HEK293 T-REx D1 cells, calcium flux, agonist mode; activation, % at 2 µM; actives 1% (n = 360,000); AID 504660; in the data active means activation above about 30%; further: 0% is about no effect
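Inducible HEK293 T-REx D1 cells, force-coupled to calcium signalling, were plated at 4000 cells/well with tetracycline and held overnight at 30 C. After no-wash calcium dye loading, compound-evoked calcium rise over 180 s flagged agonists.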
D1 antagonist: blocks dopamine activation of the human D1 receptor | P21728 | HEK293 TREx D1 cells, calcium flux, dopamine EC80; hits give low values | activity change, negative = inhibition, % at 10 µM | actives 3.2% (n = 360,000); in the data active means activity change below about -30%; further: on the % scale 0 is the no-effect control and ±100 the full control effect
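Compound effects on dopamine-evoked calcium signalling were measured in tetracycline-induced HEK293 Trex D1 cells. Dopamine at EC80 followed a 180 s compound pre-read, and fluorescence was tracked kinetically for 180 s more.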
D3 ag: agonists of human D3 dopamine receptor; actives 0.58% (n = 410,000); D3R DiscoveRx beta-arrestin cells, luminescence, 90 min; max activation, %; P35462; in the data active means max activation above about 30%; further: 0% is about no effect
Target sequence (P35462 whole entry, looked up): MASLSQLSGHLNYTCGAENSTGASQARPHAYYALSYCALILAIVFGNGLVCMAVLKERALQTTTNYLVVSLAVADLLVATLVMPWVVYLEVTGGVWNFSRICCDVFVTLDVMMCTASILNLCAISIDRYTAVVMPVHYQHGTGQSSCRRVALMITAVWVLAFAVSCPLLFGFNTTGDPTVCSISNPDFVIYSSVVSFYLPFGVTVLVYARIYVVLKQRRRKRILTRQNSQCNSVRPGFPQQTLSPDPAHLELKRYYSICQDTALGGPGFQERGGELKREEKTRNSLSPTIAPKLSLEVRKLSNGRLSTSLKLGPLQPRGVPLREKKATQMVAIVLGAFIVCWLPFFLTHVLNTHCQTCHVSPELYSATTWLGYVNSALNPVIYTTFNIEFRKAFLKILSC
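Agonist mode: compounds and dopamine controls were applied to plated cells for 90 min at 37 degrees C after an overnight attachment at 1500 cells/well. Luminescent read-out followed 30 - 60 minutes at room temperature with DiscoveRx detection reagent.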
D1 potentiator: potentiators of human D1 dopamine receptor; P21728; HEK293 TREx D1 cells, calcium flux, dopamine EC20 potentiation; potentiation, % at 10 µM; actives 0.036% (n = 360,000); AID 504651; in the data active means potentiation above about 30%; further: 0% is about no effect
DRD3 antagonist: blocks the human D3 dopamine receptor | AID 652054 | actives 2.5% (n = 360,000) | P35462 | D3R cells, DiscoveRx beta-arrestin luminescence, antagonist mode; hits give low values | max response, negative = inhibition, %; in the data active means max response below about -50%; inconclusive means no clear call, values can overlap the other calls; further: on the % scale 0 is the no-effect control and ±100 the full control effect
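Cells expressing the human receptor were seeded at 1500 cells/well, incubated overnight at 37 degrees C in 5% CO2, then exposed to library compounds with dopamine controls for 90 minutes at 37 degrees C before luminescent detection.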
* marks the source's active call; other numbers are inactive results.

For CNC(=O)C(=O)NCC1OCCCN1S(=O)(=O)c1ccc(F)cc1C (centres undefined) the results were D1 agonist 0.9, D1 antagonist -54.0*, D3 ag -3.3, D1 potentiator -10.9 and DRD3 antagonist 6.3.
For COc1ccc(S(=O)(=O)N2CCC(C(=O)NCCC3=CCCCC3)CC2)cc1OC the results were D1 agonist 0.6, D1 antagonist -43.0*, D3 ag -2.7, D1 potentiator -7.2 and DRD3 antagonist 19.3.
CCNS(=O)(=O)c1ccc(NC(=O)Cn2nc(C(F)(F)F)cc2C)cc1 was read as D1 agonist 7.1, D1 antagonist -39.0*, D3 ag -1.9, D1 potentiator -2.2 and DRD3 antagonist -13.3.
`NS(=O)(=O)c1ccc(CCNc2nccn(-c3cccc(C(F)(F)F)c3)c2=O)cc1` gave D1 agonist 2.8, D1 antagonist -32.0*, D3 ag -7.6 and D1 potentiator -4.8.
Screening Cc1ccc(NC(=O)COc2ccc(N(C)S(=O)(=O)c3ccc(F)cc3)cc2)cc1 returned D1 agonist 2.0, D1 antagonist 1.7, D3 ag -3.7, D1 potentiator -6.6 and DRD3 antagonist 0.2.
For Cn1c(=O)n(C)c2cc([N+](=O)[O-])c(N3CCN(C(=O)c4cccc(F)c4)CC3)cc21 the results were D1 agonist 6.1, D1 antagonist -9.5, D3 ag -6.7, D1 potentiator -1.7 and DRD3 antagonist inconclusive.
Screening Cc1ccc(S(=O)(=O)NCC(=O)N/N=C/c2ccccc2O)cc1 returned D1 agonist 4.0, D1 antagonist 9.7, D3 ag 4.6, D1 potentiator -3.3 and DRD3 antagonist -1.7.
`Cc1ccc(-c2nnc(Nc3ccc(CC(N)=O)cc3)c3ccccc23)cc1S(=O)(=O)NCCO` gave D1 agonist -0.4, D1 antagonist 4.8, D3 ag 4.1, D1 potentiator -7.7 and DRD3 antagonist 8.1.
Screening CC1Cc2ccccc2N1S(=O)(=O)c1cccc(C(=O)NCc2ccncc2)c1 (centres undefined) returned D1 agonist 14.2, D1 antagonist -54.1*, D3 ag 5.9 and DRD3 antagonist 15.4.
For CC(=CC(=O)c1ccccc1)c1ccccc1 the results were D3 ag -2.6 and DRD3 antagonist 2.9.
Screening Cc1cccc(C)c1NC(=O)C1(C)CCC(=O)N1c1cc(C(C)(C)C)nn1C (centres undefined) returned D3 ag 0.1 and DRD3 antagonist 19.0.
`CCNC(=S)N1CCN(c2nc(-c3ccc(F)cc3)cs2)CC1` gave D1 agonist 2.9, D1 antagonist 4.0, D3 ag 3.3, D1 potentiator -4.6 and DRD3 antagonist -2.1.
Screening O=C(NC1CCCC1)C(c1ccccc1)n1c(-c2cccc3ccccc23)nc2ccccc21 (centres undefined) returned D3 ag -3.2 and DRD3 antagonist 0.0.
Screening NC(=O)c1cccn1Cc1cccc(Cl)c1 returned D1 agonist 3.8, D1 antagonist -1.7, D3 ag -10.1, D1 potentiator 3.2 and DRD3 antagonist 12.8.
For COCCn1c(Cc2ccccc2)nnc1SC(C)C(=O)NC1CC1 (centres undefined) the results were D1 agonist 0.6, D1 antagonist -42.8*, D3 ag 12.9, D1 potentiator -2.0 and DRD3 antagonist 6.4.
`Fc1ccc(N2CCN(C3CCC(c4ccccc4)CC3)CC2)cc1` (centres undefined) gave D1 agonist 1.1, D1 antagonist 1.8, D3 ag -12.5, D1 potentiator -4.3 and DRD3 antagonist -81.6*.
Screening COc1ccc(NS(=O)(=O)c2ccc(N/N=C(\C)c3ccncc3)c([N+](=O)[O-])c2)cc1 returned D1 agonist 5.8, D1 antagonist -6.2, D3 ag -12.5, D1 potentiator -4.0 and DRD3 antagonist -64.8*.
`COc1cccc(C(c2ccccc2)N2C3CCC2CN(S(=O)(=O)c2ccc(F)cc2)CC3)c1` (centres undefined) gave D1 agonist 61.9*, D1 antagonist -0.9, D3 ag -8.3, D1 potentiator -3.5 and DRD3 antagonist inconclusive.
For O=C(Cn1ccc2cc(S(=O)(=O)N3CCCC3)ccc21)NCc1ccc(Cl)cc1 the results were D1 agonist 7.8, D1 antagonist -0.4, D3 ag -4.1 and D1 potentiator 0.1.
